Data on eight compounds can be found in PubChem BioAssay (NCI).

Each structure is given as a SMILES string. The panel holds about 83,000 compounds, 20% with a hit somewhere; the sample as a whole holds those more often.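 Percent growth is the endpoint: 0 to 100 indicates growth inhibition (40 means 60% inhibition), 0 means no net growth, and negative values indicate cell death.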 Values without a mark were called inactive. Calls of active or inactive are those of the source. Rule for the calls: active = growth percent below 10; inactive = the rest.

Holding throughout (assay): NCI-60 one-dose screen, 48 h (100 = growth as untreated, 0 = no growth, -100 = all killed)
What all share (conditions): 10 µM unless noted

Assay [1] deals with NCI-H23 lung.
The test system of assay [2] is NCI-H226 lung.
Assay [3] relates to NCI-H322M lung.
Assay [4] relates to HOP-62 NSCLC.
Assay [5] has as its system NCI-H460 lung.
Assay [6] has as its system HOP-92 NSCLC.
Assay [7] concerns NCI-H522 lung.
For assay [8], the system named is A549/ATCC NSCLC.
Assay [9] deals with 786-0 renal.
Assay [10] has as its system COLO 205 colon.
Assay [11] relates to DU-145 prostate.
In assay [12] the test system is K-562 leukemia.
The subject of assay [13] is MALME-3M melanoma.
The test system of assay [14] is MDA-MB-231 breast.
Assay [15] relates to RXF 393 renal.
In assay [16] the test system is SF-268 CNS.
The subject of assay [17] is SF-295 CNS.
For assay [18], the system named is SF-539 CNS.
For assay [19], the system named is UACC-257 melanoma.
Assay [20] has as its system M14 melanoma.

On to `C=CCn1c(SCC(=O)Nc2ccc(C(=O)/C=C/c3cc(OC)c(OC)c(OC)c3)cc2)nnc1-c1ccc(Cl)cc1`, for which the growth in assay [1] was 23%; in assay [2], -4.38% (active); in [3] it was 56.1%; in [4], 25%; in assay [5], 22.9%; in assay [6] it was 75%. The growth in assay [7] is -13.1% (active); in [8], 28.9%; in assay [9], 15.5%; in [10], 31.9%; in [11], 10.8%; in assay [12], 9.24% (active). Moreover, the growth in [13] was 66.2%; in assay [14], 35.5%; in [15] it was -42.4% (active); in assay [16], 19.8%; in assay [17], 38.9%; in assay [18], 17.2%. Moreover, the figures for the growth in [19] and in assay [20] were 51.3% and 12.6%, respectively.

Turning to `CC(C)(C)c1ccc2oc(=O)n(SC(Cl)(Cl)Cl)c2c1`, the growth in assay [1] was 95.1%; in assay [2] it was 104%; in [3], 106%; in assay [4], 94.1%; in [5], 96.6%; in assay [6], 106%. Moreover, the growth in [7] is 79%; in assay [8], 97%; in [9], 91.1%; in [10], 106%; in assay [11] it was 111%; in assay [12], 82.4%. Moreover, the growth in [13] is 109%; in [14], 104%; in assay [15], 110%; in assay [16] it was 98.2%; in assay [17] it was 97.1%; in assay [18], 97.2%. Also, the growth was 111% in assay [19] and 94.4% in assay [20].

For the compound `O=C(/C(=C/c1ccc([N+](=O)[O-])cc1)SCc1ccc(F)cc1)c1ccc(Cl)cc1`, the growth was 58.9% in assay [1]; 64.6% in assay [2]; 98.1% in [3]; 76.8% in [4]; 82.4% in [5]; 69.6% in assay [6]. Further, the growth in [7] is -41.4% (active); in [8] it was 86.8%; in assay [9], 82.5%; in assay [10] it was 64%; in [11], 87.5%; in [12], 0.694% (active). Further, the growth in assay [13] is 91.9%; in assay [14], 58.7%; in assay [15] it was 93.4%; in [16] it was 75.6%; in [17], 81.6%; in assay [18] it was 94.6%. The growth is 87.4% in assay [19] and 44.7% in [20].

In the case of `CCOC(=O)CC[C@H](NC(=O)c1ccc(NC)c2ccccc12)C(=O)OCC`, the growth is 105% in assay [1]; 100% in assay [2]; 106% in [3]; 93.6% in assay [4]; 101% in [5]; 92.3% in assay [6]. The growth was 91.2% in assay [7]; 89.9% in assay [8]; 102% in assay [9]; 106% in assay [10]; 104% in assay [11]; 92.9% in assay [12]. For the same compound, the growth was 114% in assay [13]; 97.9% in [14]; 111% in [15]; 100% in assay [16]; 101% in assay [17]; 98.1% in [18]. Also, the growth was 86.1% in [19] and 99.5% in assay [20].

Consider `CCC[S@](=O)c1ccc2nc(NC(=O)OC)[nH]c2c1`, for which the growth in [1] is 98.2%; in [2], 89.9%; in assay [3] it was 98.6%; in assay [4], 84.6%; in assay [5], 99.8%; in assay [6], 96.5%. Moreover, the growth in assay [7] was 70.7%; in assay [8], 75.6%; in assay [9], 94.2%; in assay [10] it was 100%; in assay [11] it was 106%; in assay [12], 92.3%. Also, the growth was 104% in [13]; 96.4% in assay [14]; 115% in [15]; 102% in [16]; 99.9% in assay [17]; 96.6% in assay [18]. Moreover, the values for the growth in assay [19] and in assay [20] were 69.3% and 98.9%, respectively.

`CCOc1ccccc1C(=O)/C=C/c1cc2ccccc2[nH]c1=O`: the growth in assay [1] is -55.2% (active); in assay [2], 8.19% (active); in [3] it was -2.24% (active); in assay [4], -33.5% (active); in assay [5], -4.96% (active); in assay [6] it was 0.541% (active). Besides, the growth is -38.6% (active) in assay [7]; 16.8% in [8]; -21.7% (active) in assay [9]; -50.8% (active) in assay [10]; -37% (active) in [11]; 5.07% (active) in assay [12]. In addition, the growth in assay [13] was -39% (active); in assay [14], -52.8% (active); in [15], -69.4% (active); in assay [16] it was -10.8% (active); in [17] it was 1.85% (active); in assay [18], -29.9% (active). For the same compound, the figures for the growth in assay [19] and in assay [20] were -9.05% (active) and -20.4% (active), respectively.

For the compound `COc1ccc(/C=C(/C(=O)N2CCCC2)c2cc(OC)c(OC)c(OC)c2)cc1`, the growth in assay [1] is 34%; in [2] it was 69.2%; in assay [3] it was 45.7%; in [4] it was 29.3%; in assay [5], 13.6%; in assay [6], 47.9%. For the same compound, the growth in [7] was 26.3%; in assay [8], 36.1%; in assay [9], 35.3%; in assay [10], 4.08% (active); in [11] it was 17%; in assay [12], 12.5%. Further, the growth is 50.1% in assay [13]; 58.5% in assay [14]; 5.92% (active) in assay [15]; 60.1% in assay [16]; 18.3% in [17]; 17.1% in [18]. Moreover, the growth is 52.4% in [19] and 2.21% (active) in assay [20].

Consider `Nc1c(C(=O)Nc2cccc3ccccc23)sc2nc3c(cc12)CCCCC3`, for which the growth was 44.8% in [1]; 72.7% in assay [2]; 51.3% in [3]; 38.9% in [4]; 9.6% (active) in assay [5]; 63.2% in assay [6]. Moreover, the growth in assay [7] is 0.413% (active); in [8], 19.3%; in [9], 30.5%; in [10] it was 2.61% (active); in [11], 18.4%; in [12], 8.68% (active). In addition, the growth is 75.7% in [13]; 49.4% in [14]; 17.5% in [15]; 46.3% in assay [16]; 21.1% in [17]; -1.19% (active) in assay [18]. Further, the growth was 63% in assay [19] and 1.3% (active) in assay [20].
